Results on eight molecules are retold here after PubChem BioAssay (NCI).

Experiment [1] is described as follows: NCI Yeast Anticancer Drug Screen. Data for the rad50 strain (AID 155).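 Further: 0% = growth of vehicle-only cultures of the same strain.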 The settings on record: S. cerevisiae rad50 strain growth inhibition, active compounds read high. The essentials:
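Growth of the mutant yeast was measured after compound exposure and referenced to vehicle-treated cultures.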

The nature of experiment [2]: NCI Yeast Anticancer Drug Screen. Data for the mec2-1 strain (AID 157). The settings on record: S. cerevisiae mec2-1 strain, active compounds read high. An outline of the steps:
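mec2-1 yeast strain, carrying an alteration in DNA damage repair or cell cycle control, was exposed to compounds; growth inhibition was measured relative to vehicle-treated controls.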

A short description of experiment [3]: NCI Yeast Anticancer Drug Screen. Data for the sgs1 mgt1 strain (AID 161).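 Further: 0% = growth of cultures given vehicle only.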 Particulars: S. cerevisiae sgs1 mgt1 strain, active compounds read high. The essentials: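 Percent growth inhibition was derived by comparing compound-exposed mutant yeast with vehicle-exposed cultures. The strain carries alterations in DNA damage repair.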
Experiment [4] is described as follows: NCI Yeast Anticancer Drug Screen. Data for the cln2 rad14 strain (AID 165).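 Further: 0% = growth equal to vehicle treated cultures.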 Particulars: S. cerevisiae cln2 rad14 strain, active compounds read high. The essentials: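 Yeast carrying cln2 and rad14 alterations (cell cycle control and DNA damage repair) were exposed to compounds. Growth inhibition was measured against vehicle-treated controls.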
Experiment [5] in a line: NCI Yeast Anticancer Drug Screen. Data for the bub3 strain (AID 167). Particulars: S. cerevisiae bub3 mutant strain, active compounds read high. The essentials: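 Whole-cell yeast assay. The mutant strain was incubated with compounds, and growth inhibition was determined by comparison with vehicle-treated cells.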
Experiment [6] in a line: NCI Yeast Anticancer Drug Screen. Data for the mlh1 rad18 strain (AID 175). The settings on record: S. cerevisiae mlh1 rad18 strain growth inhibition, active compounds read high. An outline of the steps: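 Growth inhibition of the yeast strain was measured after compound exposure and expressed relative to vehicle-treated controls. The strain carries defined defects in DNA damage repair.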

Setting [7] is: at 5.0 µM (retest, dose inferred, filed as 0.5).
[8] abbreviates: at 50.0 µM (retest, dose inferred, filed as 5.0).

This is part of a sample that, as a whole, favours compounds with a hit. Of some 79,000 tested, about 15% had one in any assay. Unmarked numbers belong to inactive results. Calls of active or inactive are those of the source. No stated cut-off is given here; in the data, active means growth inhibition above about 70%; inactive means the rest.

As to `NNc1ccccc1`, the growth inhibition is 13% in experiment [1] (setting [7]); 97% (active) in experiment [1] (setting [8]); 98.6% (active) in experiment [1] (at 50.0 µM); 1% in experiment [2] (setting [7]); 95% (active) in experiment [2] (setting [8]); 97.3% (active) in experiment [2] (at 50.0 µM). In addition, the growth inhibition in experiment [3] (setting [7]) was 3%; in experiment [3] (setting [8]) it was 98% (active); in experiment [3] (at 50.0 µM), 98.8% (active); in experiment [4] (setting [7]), 0%; in experiment [4] (setting [8]), 96% (active); in experiment [4] (at 50.0 µM), 96.8% (active). The growth inhibition in experiment [5] (setting [7]) was 9%; in experiment [5] (setting [8]), 98% (active); in experiment [5] (at 50.0 µM), 96.2% (active); in experiment [6] (setting [7]), 15%; in experiment [6] (setting [8]) it was 98% (active); in experiment [6] (at 50.0 µM), 98.6% (active).

Turning to `CCC[CH2][Sn]1([CH2]CCC)[O]CC(C)[O]1` (centres undefined), the growth inhibition in experiment [1] (setting [7]) was 33%; in experiment [1] (setting [8]), 95% (active); in experiment [1] (at 50.0 µM), 86% (active); in experiment [2] (setting [7]), 30%; in experiment [2] (setting [8]), 97% (active); in experiment [2] (at 50.0 µM), 90% (active). In addition, the growth inhibition is 42% in experiment [3] (setting [7]); 68% in experiment [3] (setting [8]); 88.2% (active) in experiment [3] (at 50.0 µM); 34% in experiment [4] (setting [7]); 64% in experiment [4] (setting [8]); 87.2% (active) in experiment [4] (at 50.0 µM). Moreover, the growth inhibition in experiment [5] (setting [7]) was 48%; in experiment [5] (setting [8]), 97% (active); in experiment [5] (at 50.0 µM) it was 88.3% (active); in experiment [6] (setting [7]), 53%; in experiment [6] (setting [8]), 96% (active); in experiment [6] (at 50.0 µM), 86.7% (active).

On to `CN(C)N(P(N)(Cl)(c1ccccc1)c1ccccc1)P(N)(Cl)(c1ccccc1)c1ccccc1`, for which the growth inhibition in experiment [1] (setting [7]) was 13%; in experiment [1] (setting [8]) it was 90% (active); in experiment [1] (at 50.0 µM) it was 63.2%; in experiment [2] (setting [7]), 22%; in experiment [2] (setting [8]), 97% (active); in experiment [2] (at 50.0 µM), 54.5%. Moreover, the growth inhibition was -221% in experiment [3] (setting [7]); 96% (active) in experiment [3] (setting [8]); 44.9% in experiment [3] (at 50.0 µM); 0% in experiment [4] (setting [7]); 88% (active) in experiment [4] (setting [8]); 58.5% in experiment [4] (at 50.0 µM). The growth inhibition is 4% in experiment [5] (setting [7]); 88% (active) in experiment [5] (setting [8]); 49.5% in experiment [5] (at 50.0 µM); 25% in experiment [6] (setting [7]); 96% (active) in experiment [6] (setting [8]); 50.6% in experiment [6] (at 50.0 µM).

`ClCCN(CCCl)c1ccc(C2N(Cc3ccc(Cl)cc3)CCN2Cc2ccc(Cl)cc2)cc1`: the growth inhibition in experiment [1] (setting [7]) is 25%; in experiment [1] (setting [8]) it was 86% (active); in experiment [1] (at 50.0 µM), 79.4% (active); in experiment [2] (setting [7]), 44%; in experiment [2] (setting [8]) it was 85% (active); in experiment [2] (at 50.0 µM) it was 60.5%. Moreover, the growth inhibition in experiment [3] (setting [7]) was 53%; in experiment [3] (setting [8]) it was 94% (active); in experiment [3] (at 50.0 µM), 80.9% (active); in experiment [4] (setting [7]) it was 13%; in experiment [4] (setting [8]), 85% (active); in experiment [4] (at 50.0 µM), 46.9%. Further, the growth inhibition in experiment [5] (setting [7]) is 22%; in experiment [5] (setting [8]), 71% (active); in experiment [5] (at 50.0 µM), 48%; in experiment [6] (setting [7]), 76% (active); in experiment [6] (setting [8]), 97% (active); in experiment [6] (at 50.0 µM), 79.5% (active).

Turning to `C[C@@H](O)[C@H]1/C=C/C=C\C(=O)O[C@@H]2C[C@H]3O[C@@H]4[C@@H]5OC5(C)CCC4(COC(=O)[C@H]4O[C@]4(C)[C@@H](O)CO1)[C@]2(C)[C@]31CO1` (some centres undefined), the growth inhibition was 26% in experiment [1] (setting [7]); 95% (active) in experiment [1] (setting [8]); 91.4% (active) in experiment [1] (at 50.0 µM); 24% in experiment [2] (setting [7]); 87% (active) in experiment [2] (setting [8]); 92.5% (active) in experiment [2] (at 50.0 µM). For the same molecule, the growth inhibition in experiment [3] (setting [7]) is 44%; in experiment [3] (setting [8]) it was 96% (active); in experiment [3] (at 50.0 µM), 92% (active); in experiment [4] (setting [7]), 42%; in experiment [4] (setting [8]), 96% (active); in experiment [4] (at 50.0 µM), 90.4% (active). Besides, the growth inhibition is 31% in experiment [5] (setting [7]); 93% (active) in experiment [5] (setting [8]); 91% (active) in experiment [5] (at 50.0 µM); 28% in experiment [6] (setting [7]); 97% (active) in experiment [6] (setting [8]); 90.2% (active) in experiment [6] (at 50.0 µM).

For the molecule `[C-]#[O+].[C-]#[O+].[C-]#[O+].[C-]#[O+].[C-]#[O+].[Mo+2].[Mo+4].[c-]1[c-][c-][cH-][c-]1.[c-]1[c-][c-][cH-][c-]1.c1ccc([PH+](CC[PH+](c2ccccc2)c2ccccc2)c2ccccc2)cc1`, the growth inhibition in experiment [1] (setting [7]) was 82% (active); in experiment [1] (setting [8]), 98% (active); in experiment [1] (at 50.0 µM), 90.5% (active); in experiment [2] (setting [7]), 73% (active); in experiment [2] (setting [8]), 99% (active); in experiment [2] (at 50.0 µM), 93% (active). In addition, the growth inhibition in experiment [3] (setting [7]) was 91% (active); in experiment [3] (setting [8]) it was 98% (active); in experiment [3] (at 50.0 µM) it was 92.3% (active); in experiment [4] (setting [7]), 60%; in experiment [4] (setting [8]), 98% (active); in experiment [4] (at 50.0 µM), 92% (active). Moreover, the growth inhibition in experiment [5] (setting [7]) is 84% (active); in experiment [5] (setting [8]) it was 98% (active); in experiment [5] (at 50.0 µM), 92.3% (active); in experiment [6] (setting [7]) it was 79% (active); in experiment [6] (setting [8]), 98% (active); in experiment [6] (at 50.0 µM), 90.5% (active).

With `C[CH2][Sn]([CH2]C(=O)OC)([CH2]C(=O)OC)[c]1ccccc1`, the growth inhibition in experiment [1] (setting [7]) is 97% (active); in experiment [1] (setting [8]), 97% (active); in experiment [1] (at 50.0 µM), 83.7% (active); in experiment [2] (setting [7]), 98% (active); in experiment [2] (setting [8]) it was 98% (active); in experiment [2] (at 50.0 µM) it was 89.2% (active). For the same molecule, the growth inhibition in experiment [3] (setting [7]) was 98% (active); in experiment [3] (setting [8]), 98% (active); in experiment [3] (at 50.0 µM) it was 87.8% (active); in experiment [4] (setting [7]) it was 86% (active); in experiment [4] (setting [8]) it was 97% (active); in experiment [4] (at 50.0 µM), 84.7% (active). Moreover, the growth inhibition in experiment [5] (setting [7]) was 98% (active); in experiment [5] (setting [8]) it was 98% (active); in experiment [5] (at 50.0 µM), 86% (active); in experiment [6] (setting [7]), 97% (active); in experiment [6] (setting [8]), 97% (active); in experiment [6] (at 50.0 µM) it was 90.8% (active).

As for `CN=C(N)N/N=C(\C)c1ccc2sc3ccc(/C(C)=N/NC(N)=NC)cc3c2c1`, the growth inhibition in experiment [1] (setting [7]) is 49%; in experiment [1] (setting [8]), 55%; in experiment [1] (at 50.0 µM) it was 74.7% (active); in experiment [2] (setting [7]) it was -4%; in experiment [2] (setting [8]), -2%; in experiment [2] (at 50.0 µM) it was 24.5%. Moreover, the growth inhibition in experiment [3] (setting [7]) was 23%; in experiment [3] (setting [8]) it was 14%; in experiment [3] (at 50.0 µM), 13%; in experiment [4] (setting [7]) it was 17%; in experiment [4] (setting [8]), 7%; in experiment [4] (at 50.0 µM), 20.8%. Also, the growth inhibition in experiment [5] (setting [7]) was 24%; in experiment [5] (setting [8]), 20%; in experiment [5] (at 50.0 µM), -8.5%; in experiment [6] (setting [7]), 14%; in experiment [6] (setting [8]), 17%; in experiment [6] (at 50.0 µM), 30.2%.
